Source: PubChem BioAssay (National Center for Advancing Translational Sciences (NCATS))
Pf growth 48h – P. falciparum growth inhibition at 48 hours (one generation) | P. falciparum luciferase growth in erythrocytes, 48 h | Potency, µM (highest dose often 28.7 µM), usual class: inhibitors | 310,000 compounds, 5.9% hits | AID 504832
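Cell-based growth assay: transgenic P. falciparum expressing firefly luciferase, cultured in red cells within RPMI 1640 containing 0.5% w/v Albumax, 24 mM bicarbonate and gentamycin. A drop in luciferase activity indicates inhibition.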
Pf growth 96h – P. falciparum growth inhibition at 96 hours; P. falciparum luciferase reporter growth, 96 h; Potency, µM (highest dose often 28.7 µM), most hits filed as inhibitors; 320,000 compounds, 6.9% hits; AID 504834
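Readout is luminescence from an integrated firefly luciferase in P. falciparum. Red cells, 2% hematocrit and 0.05% parasitemia final, were cultured with compound through two parasite generations (96 hours) at 37 C, 5% CO2.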
Shiga inhibitor – Shiga toxin inhibition. Vero cells, Shiga toxin protein synthesis inhibition reporter. 290,000 compounds, 9.2% hits. AID 2315. inhibition, % at 38.7 µM; in the data active means inhibition mostly above about 28%, no sharp cut-off; inactive means mostly below about 43%
Cycloheximide cs – counter-screen hit for Shiga toxin inhibitors, cycloheximide. cell reporter, cycloheximide protein synthesis inhibition counterscreen. max response, %. 300,000 compounds, 12% hits; in the data active means max response mostly above about 13%, no sharp cut-off; inactive means mostly below about 14%; further: read at 38.3 µM for the half of the compounds with a filed dose
HCMV antiviral – human cytomegalovirus inhibition | HFF cells, HCMV-luciferase reporter, 72 h; active compounds read low | activity change, negative = inhibition, % at 57.5 µM | 410,000 compounds, 4.5% hits | AID 1259415; in the data active means activity change below about -60%; inconclusive means no clear call, values can overlap the other calls; inactive means above about -39%
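Human foreskin fibroblasts infected with luciferase-reporter HCMV at MOI 1 PFU/cell, compounds at two doses. Luciferase measured 72 h post infection; normalized to buffer-only basal and Salinomycin (10uM) controls.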
Of the large screens only hits and unclear results are named; the others gave an inactive call. Compounds with a hit are over-represented: about 20% of the library has one in this group of screens. Unless noted, the call rests on the fitted dose curve; in most records, active means well fitted inhibition curve with a large enough effect; inconclusive means small, poorly fitted or top-dose-only effect, or another doubt; inactive means no such curve, though single readings can be large or run the other way.

CC(C)c1nc2sc3c(SCCN(C)C)ncnc3c2c2c1CCC2	none (no result: Pf growth 48h, Pf growth 96h, Shiga inhibitor, Cycloheximide cs)
C/C(=N\NC(=O)COc1ccc(C#N)cc1)c1ccc(N2CCOCC2)cc1	Shiga inhibitor 26.1
CCCC1(CCC)C(=O)NC(=NCCc2ccc(OC)c(OC)c2)NC1=O	none
O=C(O)c1ccccc1C(=O)N1CCN(Cc2ccc3c(c2)OCO3)CC1	none
COc1ccc(-c2ccc3c(N)c(C(=O)Nc4ccc(C)cc4C)sc3n2)cc1OC	none (no result: Pf growth 48h, Pf growth 96h, Shiga inhibitor, Cycloheximide cs)
CC1(c2ccccc2)CC(c2ccccc2)=Nc2nonc2N1 (stereo unspecified)	Pf growth 48h 1.5µM, Pf growth 96h inconclusive
O=C1C(Cl)=C(N2CCOCC2)C(=O)N1c1ccc(Br)cc1	Pf growth 48h inconclusive, Pf growth 96h 12µM
Cc1ccc(-n2nc3c(=O)n(C(C)C(=O)NCCCc4ccccc4)nc(C)c3c2C)cc1 (stereo unspecified)	Pf growth 48h inconclusive, Pf growth 96h 8.3µM
O=C1CNC(=O)N1	Pf growth 96h inconclusive
Cc1cc(NC(C)c2ccccc2)n2ncc(-c3ccccc3)c2n1 (stereo unspecified)	Shiga inhibitor 69, Cycloheximide cs 44
CCOc1ccc(-c2nc(SCC(=O)Nc3cc(F)ccc3F)n3[nH]c(=O)cc3n2)cc1	none (no result: Pf growth 48h, Pf growth 96h, Shiga inhibitor, Cycloheximide cs)
Cc1ccc(NC(=O)Cn2c(-c3cncs3)nc3ccccc32)c(Br)c1	none (no result: Pf growth 48h, Pf growth 96h, Shiga inhibitor, Cycloheximide cs)
COc1ccc(Cn2c(-c3ccc(OC)cc3)nc3ccccc32)cc1	Pf growth 48h inconclusive
CCN1CCN(C(=O)c2ccc(Cl)c(S(=O)(=O)N3CCOCC3)c2)CC1	Pf growth 96h inconclusive (no result: Pf growth 48h)
c1ccc(Cn2c(CNc3nc4ccccc4n3CCN3CCCCC3)nc3ccccc32)cc1	Pf growth 48h 4.7µM
CCOc1ccc2nc(NC(=O)CSc3cn[nH]n3)sc2c1	Shiga inhibitor 149, Cycloheximide cs 34
Cc1cc([N+](=O)[O-])nn1CC(=O)NCCc1c[nH]c2ccccc12	Pf growth 48h inconclusive
Cc1ccc(NC(=O)CNC(=O)c2cccs2)cc1S(=O)(=O)Nc1ccc(Cl)cc1	none
Cc1ccccc1C(=O)NNC(=S)NC(=O)c1ccccc1	Pf growth 48h inconclusive, Pf growth 96h inconclusive, Shiga inhibitor 28, Cycloheximide cs 17
Cc1csc(Nc2ccccc2C(F)(F)F)n1	Cycloheximide cs 21
Cc1ccc(S(=O)(=O)Cn2nnnc2C(CC(C)C)N2CCN(c3ccccc3)CC2)cc1 (stereo unspecified)	Pf growth 48h 7.38µM
CCCc1cc(=O)[nH]c(SCC(=O)Nc2sc(C(N)=O)c(C)c2C(=O)OCCOC)n1	Pf growth 96h inconclusive, HCMV antiviral -62 (no result: Shiga inhibitor, Cycloheximide cs)
CCC(=O)N1CCN(c2ccccc2NC(=O)COc2cc(C)ccc2C(C)C)CC1	Pf growth 48h 3.3µM (no result: Pf growth 96h)
CCOc1ccccc1NC(=O)c1cc(-c2ccncc2)nc2c(Cl)cccc12	Pf growth 48h 5.2µM
Cc1oc(CSCCSCc2cc(C(=O)O)c(C)o2)cc1C(=O)O	Pf growth 96h 15µM (no result: Shiga inhibitor)
COc1cc(NC(=O)c2nnn(Cc3ccc(SC)cc3)c2N)cc(OC)c1	Pf growth 96h 12µM (no result: Pf growth 48h)
CN(Cc1ccc(F)cc1)C(=O)c1cc(COc2ccc(-n3cncn3)cc2)on1	HCMV antiviral inconclusive
O=C(CSc1nc2ccccc2s1)NCc1ccc2c(c1)OCO2	none
N#C/C(=C\c1ccc(Cl)cc1)c1nc2ccccc2[nH]1	none (no result: Pf growth 48h, Pf growth 96h, Shiga inhibitor, Cycloheximide cs)
CCCC(=O)NCCCc1nc2ccccc2n1C	Pf growth 96h inconclusive
CCOC(=O)Cn1c(-c2ccc(OC)cc2)c(-c2ccc(OC)cc2)nnc1=O	none
O=C(NCC1CCCN(Cc2cccc(C(F)(F)F)c2)C1)c1ccc(F)cc1 (stereo unspecified)	Pf growth 48h inconclusive, Pf growth 96h inconclusive
Cc1cc(C(=O)O/N=C(\N)c2ccc(C(C)(C)C)cc2)no1	Shiga inhibitor 41.9, Cycloheximide cs 33.5, HCMV antiviral -69.4
COc1ccccc1CN1CC(C(=O)NCc2cnn(C)c2)CCC1=O (stereo unspecified)	Pf growth 96h 6.6µM
Cc1cccc(N2CCN(C(=O)c3ccc(Cl)c(NC4=NC5CS(=O)(=O)CC5S4)c3)CC2C)c1 (stereo unspecified)	none
O=C(CSC1=Nc2ccccc2C2=NC(Cc3ccccc3)C(=O)N12)Nc1cccc(Cl)c1 (stereo unspecified)	HCMV antiviral -72 (no result: Pf growth 48h, Pf growth 96h, Shiga inhibitor, Cycloheximide cs)
Cc1ccc(S(=O)(=O)N2CCCCC2)cc1C(=O)c1nccn1C	Pf growth 96h inconclusive (no result: Pf growth 48h)
Cc1cc(-c2ccco2)n2c(nc3ccccc32)c1C#N	Pf growth 48h 12µM
Cc1ccc(-c2nonc2NC(=O)c2ccc(F)cc2)cc1C	none (no result: Pf growth 48h, Pf growth 96h, Shiga inhibitor, Cycloheximide cs)
CN1CCN(c2ccc(Cl)cc2NC(=O)c2cc(=O)[nH]c3ccccc23)CC1	Pf growth 48h inconclusive, Pf growth 96h inconclusive, HCMV antiviral -98 (no result: Shiga inhibitor, Cycloheximide cs)
CCn1c(C)c(C)c2cc(C(=O)NCCc3cc(OC)c(OC)c(OC)c3)ccc21	none (no result: Pf growth 48h, Pf growth 96h, Shiga inhibitor, Cycloheximide cs)
CC(C)CCN1CCN(CCCc2ccccc2)CC1CCO (stereo unspecified)	Pf growth 96h inconclusive (no result: Shiga inhibitor)
N/N=C(/C(=O)N1CCN(c2ccccn2)CC1)c1ccccc1I	none (no result: Pf growth 48h, Pf growth 96h, Shiga inhibitor, Cycloheximide cs)
CCN(Cc1ccccc1)C(c1cc2cc(C)ccc2[nH]c1=O)c1nnnn1CCOC (stereo unspecified)	Pf growth 48h inconclusive, Pf growth 96h 11.7µM
CC1Sc2ccc(S(=O)(=O)N3CCC(C(=O)NCc4ccccc4)CC3)cc2NC1=O (stereo unspecified)	Pf growth 48h inconclusive, Pf growth 96h 1µM
O=C(COc1ccc(Cl)cc1)Nc1ccc2oc(-c3ccncc3)nc2c1	Pf growth 48h inconclusive (no result: Pf growth 96h)
Cc1nnc(SCc2ccc(F)cc2)n1NC/C=C/c1ccccc1	Pf growth 96h 5.9µM
CCCCn1c(=O)c2oc3ccccc3c2n(Cc2cccc(F)c2)c1=O	none (no result: Pf growth 48h, Pf growth 96h, Shiga inhibitor, Cycloheximide cs)
Cc1ccc(C(=O)OCC(=O)N2C(C)CCCC2C)cc1S(=O)(=O)N1CCOCC1 (stereo unspecified)	none (no result: Shiga inhibitor, Cycloheximide cs)
CCN(CC(=O)Nc1ccc2c(c1)OCCO2)S(=O)(=O)c1cccs1	Shiga inhibitor 52, Cycloheximide cs 28 (no result: Pf growth 48h)
COC(=O)[C@]12CCCCC=C1N(Cc1ccco1)C(=O)[C@H](CC(=O)N1CCN(C(=O)C3CC3)CC1)C2	none (no result: Pf growth 48h, Pf growth 96h, Shiga inhibitor, Cycloheximide cs)
CC(=O)N1c2ccc(S(=O)(=O)N3CCC(C(=O)Nc4cccc(C)c4)CC3)cc2CC1C (stereo unspecified)	Pf growth 48h inconclusive, HCMV antiviral -68
O=c1[nH]c(NCCO)c(N=Cc2ccccc2)c(=O)[nH]1	none (no result: Pf growth 48h, Pf growth 96h, Shiga inhibitor, Cycloheximide cs)
Cc1cc(C(=O)N2CCCC(CNS(=O)(=O)c3cccs3)C2)nn1C (stereo unspecified)	none
O=S(=O)(NCCC1CC1(Cl)Cl)c1ccc(Cl)cc1 (stereo unspecified)	none
CCN(CC)CCCNc1sc(S(=O)(=O)c2ccccc2)nc1S(=O)(=O)c1ccc(Cl)cc1	HCMV antiviral -74.5 (no result: Pf growth 48h, Pf growth 96h, Shiga inhibitor, Cycloheximide cs)
CCNc1sc(C(=O)OCC)c(N)c1C#N	HCMV antiviral inconclusive
O=C(NC(N1CCOCC1)C(Cl)(Cl)Cl)c1ccco1 (stereo unspecified)	Shiga inhibitor 128.5, Cycloheximide cs 70.4
COc1ccccc1C(CNC(=O)c1cccc(NS(=O)(=O)c2ccc(C)c(F)c2)c1)N1CCCC1 (stereo unspecified)	Pf growth 48h 13µM, Pf growth 96h 12µM (no result: Shiga inhibitor, Cycloheximide cs)
N#CC(C#N)c1ccnc2ccccc12	HCMV antiviral -78.1 (no result: Pf growth 48h, Pf growth 96h, Shiga inhibitor, Cycloheximide cs)
COc1ccc(-c2cc(C)no2)cc1S(=O)(=O)N1CCN(c2ccccc2F)CC1	HCMV antiviral inconclusive
CC(NS(=O)(=O)c1ccc(Br)cc1)C(=O)NCc1ccco1 (stereo unspecified)	HCMV antiviral -73
